Consider four compounds from PubChem BioAssay (EPA / NIEHS).

What is called AC50 is the concentration at which the activity in the assay is half-maximal.

SMILES strings stand for the structures. Calls of active or inactive are those of the source. Rule for the calls: active = hit-call score of the fitted dose curve at least 0.9, where 1 is the maximum; inactive = score below 0.9.

Settings in all cases: mRNA level, 48 h; actives raise or lower the signal
Read-out in assay [1]: Insulin Like Growth Factor 1 (IGF1), IGF1 (gene 3479)
Put plainly: LTEA_HepaRG_IGF1: Life Technologies and Expression Analysis (LTEA) Assay for Insulin Like Growth Factor 1 (IGF1) using HepaRG (AID 2283506). A digest of the protocol:
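Endpoint: IGF1 mRNA change by qRT-PCR, housekeeping-normalized, fitted bidirectionally relative to 0.5% DMSO vehicle. Human HepaRG cells were treated 48 h in serum-free induction medium, eight half-log concentrations topping at 100 uM.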

Read-out in assay [2]: Intercellular Adhesion Molecule 1 (ICAM1), ICAM1 (gene 3383)
In words: LTEA_HepaRG_ICAM1: Life Technologies and Expression Analysis (LTEA) Assay for Intercellular Adhesion Molecule 1 (ICAM1) using HepaRG (AID 2283507). A digest of the protocol: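 Differentiated human HepaRG cells in serum-free induction medium exposed 48 h in duplicate to 8 half-log concentrations (top 100 uM, 0.5% DMSO). ICAM1 mRNA quantified by TaqMan qRT-PCR, normalized to ACTB, GAPDH and POLR2A; bidirectional fitting versus DMSO.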

Read-out in assay [3]: Insulin-like growth factor-binding protein 1 (IGFBP1), IGFBP1 (gene 3484)
In words: LTEA_HepaRG_IGFBP1: Life Technologies and Expression Analysis (LTEA) Assay for Insulin-like growth factor-binding protein 1 (IGFBP1) using HepaRG (AID 2283508). A digest of the protocol:
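HepaRG cells, plated 48 h then switched to serum-free induction medium, exposed in duplicate for 48 h to 8-point half-log series from 100 uM in 0.5% DMSO. mRNA measured by qRT-PCR, normalized to ACTB/GAPDH/POLR2A; bidirectional fit versus DMSO.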

Read-out in assay [4]: Interleukin 6 (IL6), IL6 (gene 3569)
Put plainly: LTEA_HepaRG_IL6: Life Technologies and Expression Analysis (LTEA) Assay for Interleukin 6 (IL6) using HepaRG (AID 2283509). A digest of the protocol: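 Transcript levels, normalized to three housekeeping genes, were quantified by qRT-PCR after 48 h chemical treatment of HepaRG cells. Eight-point half-log series from 100 uM in 0.5% DMSO, duplicates. Fitted both directions against DMSO baseline.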

Read-out in assay [5]: Potassium channel subfamily K member 1 (KCNK1), KCNK1 (gene 3775)
In words: LTEA_HepaRG_KCNK1: Life Technologies and Expression Analysis (LTEA) Assay for Potassium channel subfamily K member 1 (KCNK1) using HepaRG (AID 2283511). A digest of the protocol:
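KCNK1 transcript measured by TaqMan qRT-PCR against three housekeeping genes, after HepaRG cells were treated 48 h with eight half-log concentrations (top 100 uM, 0.5% DMSO). Curves fitted bidirectionally relative to vehicle.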

Read-out in assay [6]: Keratin 19 (KRT19), KRT19 (gene 3880)
In words: LTEA_HepaRG_KRT19: Life Technologies and Expression Analysis (LTEA) Assay for Keratin 19 (KRT19) using HepaRG (AID 2283512). In a few lines:
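Differentiated HepaRG cells in serum-free induction medium, exposed 48 h in duplicate to 8 half-log concentrations up to 100 uM in 0.5% DMSO. KRT19 mRNA by qRT-PCR, normalized to ACTB, GAPDH, POLR2A; bidirectional fit vs DMSO.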

Read-out in assay [7]: JUN Transcription Factor, JUN (gene 3725)
Put plainly: LTEA_HepaRG_JUN: Life Technologies and Expression Analysis (LTEA) Assay for JUN Transcription Factor using HepaRG (AID 2283513). In a few lines:
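Gene-expression endpoint: JUN mRNA (qRT-PCR, normalized to three reference genes) in HepaRG cultures treated 48 h with chemicals, duplicate wells, 100 uM maximum with half-log dilutions; bidirectional fitting relative to 0.5% DMSO.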

Read-out in assay [8]: Lipase C (LIPC), LIPC (gene 3990)
Put plainly: LTEA_HepaRG_LIPC: Life Technologies and Expression Analysis (LTEA) Assay for Lipase C (LIPC) using HepaRG (AID 2283514). A digest of the protocol: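 LIPC expression was quantified by qRT-PCR against three housekeeping genes (ACTB, GAPDH, POLR2A). Differentiated human HepaRG cells received eight half-log doses (top 100 uM, 0.5% DMSO) in duplicate for 48 h; fitting bidirectional relative to DMSO.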

Read-out in assay [9]: Lipoprotein lipase (LPL), LPL (gene 4023)
Put plainly: LTEA_HepaRG_LPL: Life Technologies and Expression Analysis (LTEA) Assay for Lipoprotein lipase (LPL) using HepaRG (AID 2283515). A digest of the protocol:
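LPL transcript levels quantified by TaqMan qRT-PCR against three housekeeping genes after 48 h chemical treatment of HepaRG cells. Eight-point half-log series from 100 uM in 0.5% DMSO, tested in duplicate; bidirectional fitting versus vehicle.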

Read-out in assay [10]: MicroRNA 122 (MIR122), gene 406906
Put plainly: LTEA_HepaRG_MIR122: Life Technologies and Expression Analysis (LTEA) Assay for MicroRNA 122 (MIR122) using HepaRG (AID 2283516). Note: the transcript read is the microRNA miR-122. A digest of the protocol: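 Changes in transcript abundance, up or down relative to 0.5% DMSO vehicle, were scored after 48 h chemical treatment of HepaRG cells (maximum 100 uM). Quantification used TaqMan qRT-PCR normalized to housekeeping genes.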

Read-out in assay [11]: matrix metalloproteinase-10 (MMP10), MMP10 (gene 4319)
Put plainly: LTEA_HepaRG_MMP10: Life Technologies and Expression Analysis (LTEA) Assay for matrix metalloproteinase-10 (MMP10) using HepaRG (AID 2283517). In a few lines: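 Expression measured by TaqMan qRT-PCR with ACTB/GAPDH/POLR2A normalisation after 48 h chemical exposure of HepaRG cells. Eight half-log concentrations, top 100 uM, 0.5% DMSO vehicle, duplicates; gain or loss fitted against vehicle.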

Read-out in the next assay: MYC, MYC (gene 4609)
In words: LTEA_HepaRG_MYC: Life Technologies and Expression Analysis (LTEA) Assay for MYC using HepaRG (AID 2283518). A digest of the protocol: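 Differentiated HepaRG cells exposed 48 h in serum-free induction medium to 8 concentrations (top 100 uM, half-log steps; 0.5% DMSO), duplicate. MYC mRNA measured by Fluidigm qRT-PCR, normalized to ACTB, GAPDH, POLR2A; bidirectional fit versus DMSO.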

Read-out in assay [12]: Paternally Expressed 10 (PEG10), PEG10 (gene 23089)
Put plainly: LTEA_HepaRG_PEG10: Life Technologies and Expression Analysis (LTEA) Assay for Paternally Expressed 10 (PEG10) using HepaRG (AID 2283520).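 For AC50: PEG10 transcript by qRT-PCR normalised to ACTB GAPDH and POLR2A.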 A digest of the protocol:
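After 48 h exposure of differentiated HepaRG cells (0.5% DMSO vehicle, eight concentrations up to 100 uM, duplicates), PEG10 mRNA was measured by TaqMan qRT-PCR. Values were normalised to endogenous control genes and analysed bidirectionally against vehicle.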

Read-out in assay [13]: Nuclear factor NF-kappa-B p105 subunit (Homo sapiens) (UniProt P19838)
Put plainly: LTEA_HepaRG_NFKB1: Life Technologies and Expression Analysis (LTEA) Assay for Nuclear Factor Kappa B Subunit 1 (NFKB1) using HepaRG (AID 2283521).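 Note: TaqMan qRT-PCR transcript normalised to ACTB GAPDH and POLR2A housekeeping genes.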 A digest of the protocol: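 Differentiated human HepaRG cells in serum-free induction medium with 0.5% DMSO were exposed for 48 h to eight half-log concentrations, top 100 uM, in duplicate. NFKB1 mRNA measured by Fluidigm TaqMan qRT-PCR, normalised to ACTB, GAPDH and POLR2A; bidirectional fit versus DMSO.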

Read-out in assay [14]: Protein phosphatase 2A (PPP2R4), PTPA (gene 5524)
Put plainly: LTEA_HepaRG_PPP2R4: Life Technologies and Expression Analysis (LTEA) Assay for Protein phosphatase 2A (PPP2R4) using HepaRG (AID 2283522). A digest of the protocol:
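Using HepaRG cultures maintained in 0.5% DMSO, chemicals are tested 48 h at up to 100 uM in duplicate. Induction or suppression of PPP2R4 mRNA, measured by qRT-PCR, is fitted bidirectionally against the vehicle baseline.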

Read-out in assay [15]: Phosphatase and tensin (PTEN), PTEN (gene 5728)
Put plainly: LTEA_HepaRG_PTEN: Life Technologies and Expression Analysis (LTEA) Assay for Phosphatase and tensin (PTEN) using HepaRG (AID 2283523). In a few lines: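 Read-out: TaqMan qRT-PCR of PTEN transcript, normalized to three housekeeping genes, fitted in both directions against 0.5% DMSO. Differentiated human HepaRG cultures received chemicals for 48 h, eight-point half-log series topping at 100 uM.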

Read-out in assay [16]: solute carrier (SLC22A1), SLC22A1 (gene 6580)
In words: LTEA_HepaRG_SLC22A1: Life Technologies and Expression Analysis (LTEA) Assay for solute carrier (SLC22A1) using HepaRG (AID 2283524). In a few lines:
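Transcript level of SLC22A1 quantified by qRT-PCR (normalized to three housekeeping genes) after 48 h chemical exposure of HepaRG cells, eight concentrations up to 100 µM, half-log steps, 0.5% DMSO vehicle. Gain or loss relative to DMSO fitted bidirectionally.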

Read-out in assay [17]: Interleukin 6 Receptor (IL6R), IL6R (gene 3570)
Put plainly: LTEA_HepaRG_IL6R: Life Technologies and Expression Analysis (LTEA) Assay for Interleukin 6 Receptor (IL6R) using HepaRG (AID 2283510). A digest of the protocol:
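In this HepaRG screen, test chemicals act on cells for 48 h at up to 100 uM (eight half-log points, duplicate wells). IL6R expression is quantified by qRT-PCR after normalization to ACTB, GAPDH and POLR2A, with DMSO as baseline.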

Read-out in assay [18]: matrix metalloproteinase-3 (MMP3), MMP3 (gene 4314)
In words: LTEA_HepaRG_MMP3: Life Technologies and Expression Analysis (LTEA) Assay for matrix metalloproteinase-3 (MMP3) using HepaRG (AID 2283519). In a few lines:
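Fluidigm-based TaqMan qRT-PCR, normalized to ACTB, GAPDH and POLR2A and fitted bidirectionally versus 0.5% DMSO, measured transcript levels. Treatment: duplicate 48 h exposures of HepaRG cells, ~100,000/well, to eight half-log concentrations topping at 100 uM.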

Read-out in assay [19]: Pyruvate Dehydrogenase Kinase 4 (PDK4), PDK4 (gene 5166)
Put plainly: LTEA_HepaRG_PDK4: Life Technologies and Expression Analysis (LTEA) Assay for Pyruvate Dehydrogenase Kinase 4 (PDK4) using HepaRG (AID 2283525). In a few lines: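 Readout is qRT-PCR of PDK4 transcript, normalized to three housekeeping genes, with bidirectional fitting against 0.5% DMSO vehicle. Differentiated HepaRG cells were treated 48 h in serum-free induction medium, duplicate wells, eight-point half-log series topping at 100 uM.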

Sequence of Nuclear factor NF-kappa-B p105 subunit (Homo sapiens) (P19838 whole entry, looked up): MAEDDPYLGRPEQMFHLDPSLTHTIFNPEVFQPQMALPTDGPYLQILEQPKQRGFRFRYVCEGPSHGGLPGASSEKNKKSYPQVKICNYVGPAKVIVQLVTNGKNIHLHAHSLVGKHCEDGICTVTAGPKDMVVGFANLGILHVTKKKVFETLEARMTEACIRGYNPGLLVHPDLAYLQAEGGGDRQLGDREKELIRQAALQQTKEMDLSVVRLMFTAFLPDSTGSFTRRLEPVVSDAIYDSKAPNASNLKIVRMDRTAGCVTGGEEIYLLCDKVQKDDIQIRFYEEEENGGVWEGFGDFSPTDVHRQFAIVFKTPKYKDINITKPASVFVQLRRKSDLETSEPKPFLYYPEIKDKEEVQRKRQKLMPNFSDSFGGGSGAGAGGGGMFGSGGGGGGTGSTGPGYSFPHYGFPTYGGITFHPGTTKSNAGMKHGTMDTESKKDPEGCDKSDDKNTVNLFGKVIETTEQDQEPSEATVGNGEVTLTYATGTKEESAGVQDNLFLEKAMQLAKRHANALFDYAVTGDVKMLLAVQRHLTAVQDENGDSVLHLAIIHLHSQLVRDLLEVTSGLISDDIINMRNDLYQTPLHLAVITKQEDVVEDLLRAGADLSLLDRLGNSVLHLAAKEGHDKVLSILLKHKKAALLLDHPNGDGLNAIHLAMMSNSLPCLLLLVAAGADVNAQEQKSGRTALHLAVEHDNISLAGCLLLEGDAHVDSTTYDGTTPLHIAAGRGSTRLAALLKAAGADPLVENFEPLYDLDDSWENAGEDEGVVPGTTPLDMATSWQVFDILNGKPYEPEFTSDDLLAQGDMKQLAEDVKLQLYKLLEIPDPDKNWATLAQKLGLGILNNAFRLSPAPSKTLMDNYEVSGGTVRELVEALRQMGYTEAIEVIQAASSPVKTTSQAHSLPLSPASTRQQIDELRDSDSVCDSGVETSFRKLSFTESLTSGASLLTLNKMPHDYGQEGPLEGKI

As to `Fc1ccccc1[C@@H](F)COC1CCC(Nc2ncnc3[nH]ncc23)CC1` (stereo partly drawn), the AC50 in assay [1] is 50 µM (active); in assay [2], 50 µM (active); in assay [3], 63.8 µM (active); in assay [4], 73.7 µM (active); in assay [6] it was 12.6 µM (active); in [8], 50 µM (active). Further, the AC50 in [9] is 28 µM (active); in assay [10], 56.5 µM (active); in [11], 64.7 µM (active); with MYC, MYC (gene 4609) it was 34 µM (active); in assay [12] it was 35.8 µM (active); in assay [16], 55.8 µM (active). For the same compound, the compound was classed as inactive in [5], in assay [7], in assay [13], in assay [14] and in assay [15].

As for `CC(=O)OC[C@H]1O[C@@](COC(C)=O)(O[C@H]2O[C@H](COC(C)=O)[C@@H](OC(C)=O)[C@H](OC(C)=O)[C@H]2OC(C)=O)[C@@H](OC(C)=O)[C@@H]1OC(C)=O`, the compound was called inactive in assay [1], in [2], in assay [3], in assay [4], in assay [17] and in assay [5]. Further, the outcome in assay [8] was “inactive”; in assay [9], “inactive”; in assay [10], “inactive”; in assay [11] it was “inactive”; with MYC, MYC (gene 4609), “inactive”; in assay [18], “inactive”. The call in assay [12], in assay [14], in assay [15], in assay [16] and in [19] was inactive.

For the compound `Nc1ccc(Nc2ccccc2)cc1`, the AC50 is 50 µM (active) in [1], 50 µM (active) in [6], 83.4 µM (active) in assay [8] and 79.9 µM (active) in assay [12]. The compound was called inactive in assay [2], in assay [3], in assay [17], in assay [5], in assay [7] and in [9]. Further, the outcome in assay [10] is “inactive”; in assay [11] it was “inactive”; in the assay with MYC, MYC (gene 4609) it was “inactive”; in assay [18], “inactive”; in assay [13] it was “inactive”; in assay [14], “inactive”. For the same compound, the result in assay [15] and in assay [16] was inactive.

Take `CC(=O)OCCC(C)C`: the compound was called inactive in [1], in [2], in [3], in assay [4], in assay [17] and in assay [5]. Besides, the outcome in assay [8] is “inactive”; in assay [9], “inactive”; in [10], “inactive”; in assay [11], “inactive”; with MYC, MYC (gene 4609), “inactive”; in assay [18] it was “inactive”. In addition, the result in assay [12], in [14], in [15] and in assay [16] was inactive.
